Among all 59,000 compounds or so, about 6,500 (11%) were called active. About 15% were inconclusive and are not listed. This is one part of a sample in which actives are shown more often than they occur. Cut-off read from the data, not from the text of the source: active = max dye-equivalent concentration above about 10 nM; inconclusive = mostly about 1.1 nM to 9.6 nM; inactive = weaker than that.

The assay in a line: qHTS Assay for Spectroscopic Profiling in A350 Spectral Region. The settings on record: Compound autofluorescence, 340/450 nm, Alexa 350 dye-equivalents; stronger effect = higher value. In general terms: In qHTS, concentration-response curves come from the screen itself.
Consider `O=C(O)c1nn(-c2ccc(Cl)cc2)c2c1C(=O)c1ccccc1C2=O`, for which the max dye-equivalent concentration result was “inactive”.

Turning to `CCOc1ccccc1N=C1NC(=O)CS1`, the max dye-equivalent concentration result is “inactive”. As for `CCCc1cc(=O)[nH]c(SCc2ccc(C#N)cc2)n1`, the max dye-equivalent concentration entry was “inactive”. `CC(=NCC1CCCO1)c1c(O)[nH]c(=O)[nH]c1=O` (stereo not given): the max dye-equivalent concentration entry is “inactive”.

In the case of `CCOC(=O)C1=C(CNC2CCCCC2)NC(=O)NC1c1cc(C)ccc1C` (stereo not given), the max dye-equivalent concentration result was “inactive”. The value for `Cc1ccc2[nH]c(=O)c(-c3nc4c(C)cccn4c3NCc3ccco3)cc2c1` was “inactive”.

Turning to `CSCCC(NC(=O)c1ccc(=O)n(C)n1)c1nc2ccccc2[nH]1` (stereo not given), the max dye-equivalent concentration entry was “inactive”. With `Cc1ccccc1NC(=O)c1ccccc1`, the max dye-equivalent concentration result is “inactive”. For the molecule `COc1cccc(-c2nc(S(=O)(=O)c3ccccc3)c(N3CCOCC3)o2)c1`, the max dye-equivalent concentration entry is “inactive”.

For the molecule `Cc1csc(NC(=O)C2CCCN2C(=O)OCC(C)C)n1` (stereo not given), the max dye-equivalent concentration entry is “inactive”.

For the molecule `COc1ccc(-c2n[nH]c(C)c2-c2ccc(OC)c(OC)c2)c(O)c1`, the max dye-equivalent concentration result was “inactive”. In the case of `O=C(Nc1ccc2c(c1)OCCO2)c1ccncc1`, the max dye-equivalent concentration entry is “inactive”. Turning to `COCCn1nnnc1CN1CCC(NC(=O)Nc2cccc(OC)c2)CC1`, the max dye-equivalent concentration result is “inactive”. In the case of `CCOc1ccc2[nH]c(=O)c(CN(Cc3nnnn3Cc3ccccc3)CC3CCCO3)cc2c1` (stereo not given), the max dye-equivalent concentration is 150 nM (active). Turning to `C/C(O)=C\c1nc(=O)c2c(C)cc(C)nc2n1-c1ccccc1`, the max dye-equivalent concentration was 44 nM (active). For `COc1ccc(C(=O)n2nc(-c3ccc(C)cc3)nc2N)cc1OC`, the max dye-equivalent concentration was 31 nM (active). The value for `NC1(C(=O)OCc2ccccc2)CCCC1` was “inactive”. In the case of `O=C(CN(c1ccc2c(c1)OCCO2)S(=O)(=O)c1ccccc1)Nc1ccc2c(c1)OCO2`, the max dye-equivalent concentration result is “inactive”. Consider `CCN(C(=O)CSc1ncn[nH]1)c1cccc2ccccc12`, for which the max dye-equivalent concentration entry is “inactive”. On to `COc1ccccc1N1CCN(Cc2nnnn2CCc2ccccc2)CC1`, for which the max dye-equivalent concentration result is “inactive”. The same measure for `O=C1CC(c2cccc(Br)c2)C2=C(CCCC2=O)N1` (stereo not given): 44 nM (active); for `O=c1nc(N2CCOCC2)nc2n1CCO2`: “inactive”.

Take `CN(Cc1ccccc1)Cc1ccccc1F`: the max dye-equivalent concentration result is “inactive”. Take `CC1CCCCN1S(=O)(=O)c1ccc(C(=O)Nc2nnc(-c3cccs3)o2)cc1` (stereo not given): the max dye-equivalent concentration entry was “inactive”.

With `O=C(c1csnn1)N1CCC2(CCN(Cc3nccs3)CC2)CC1`, the max dye-equivalent concentration entry is “inactive”. The same measure for `CCOC(=O)N1CCN(CC(=O)n2c(C)c(C)c3ccccc32)CC1`: “inactive”; for `Oc1c(Br)cc(CN(Cc2cc(Br)c(O)c(Br)c2)C2CCCCC2)cc1Br`: “inactive”. Regarding `O=C(Nc1nncs1)c1ccccc1NS(=O)(=O)c1cccs1`, the max dye-equivalent concentration was 520 nM (active). The same measure for `COCCNC(=O)C(c1ccc(C)o1)N(Cc1ccccc1)C(=O)Cn1nnc2ccccc21` (stereo not given): “inactive”; for `C=CCNC(=O)C12CC3CC(C1)CC(C(=O)NCC=C)(C3)C2`: “inactive”; for `CSCC[C@H](NC(=O)NCc1cccs1)C(=O)O`: “inactive”. Regarding `COc1ccccc1N(C(=O)Cn1nnc2ccccc21)C(C(=O)NCc1ccco1)c1ccc(C)o1` (stereo not given), the max dye-equivalent concentration entry is “inactive”. On to `O=C(NCCc1ccccn1)c1ccc(COc2ccccc2)o1`, for which the max dye-equivalent concentration result was “inactive”.

For the molecule `CCN(CC)c1ccc(C(=O)OCC(=O)c2ccco2)cc1`, the max dye-equivalent concentration result was “inactive”. As to `Cn1cc(-c2nc3cnc(N4CCNCC4)nc3n(CCC#N)c2=O)c2ccccc21`, the max dye-equivalent concentration result is “inactive”.

`COc1ccccc1Cn1c(=S)[nH]c2cc(C(=O)N3CCN(C)CC3)ccc2c1=O`: the max dye-equivalent concentration result is “inactive”.

`c1ccc(CSCCc2ccncc2)cc1`: the max dye-equivalent concentration entry is “inactive”. In the case of `O=c1c2ccccc2nnn1CSc1nc2sc3c(c2c(=O)n1CC1CCCO1)CCC3` (stereo not given), the max dye-equivalent concentration entry is “inactive”.

Regarding `CN(C)CC/C=C1\c2ccccc2CSc2ccccc21`, the max dye-equivalent concentration result was “inactive”. Regarding `CN1C(=O)c2ccc(NC(=O)c3c(F)c(F)c(F)c(F)c3F)cc2C1=O`, the max dye-equivalent concentration was 110 nM (active). The value for `COc1ccccc1NC(=O)C1=C(C)Nc2ncnn2C1c1ccc(C)o1` (stereo not given) was “inactive”.

Turning to `COCCn1c(=O)c(-c2ccc(OC)cc2)nc2cnc(Oc3cccc(Cl)c3)nc21`, the max dye-equivalent concentration was 13 nM (active).

For the molecule `CN1CCN(S(=O)(=O)c2ccc(NC(=O)C3CCCO3)cc2)CC1` (stereo not given), the max dye-equivalent concentration entry is “inactive”. Take `COc1cccc(-n2cc3c(c2-c2ccccc2)c(=O)n(C)c(=O)n3C)c1`: the max dye-equivalent concentration is 10 nM (active). For `CN(C)/C=C/c1c(C#N)c(=O)ncn1Cc1ccccc1`, the max dye-equivalent concentration result was “inactive”. As to `C=C(C)c1cccc(C(C)(C)NC(=O)N2CCN(c3ncccn3)CC2)c1`, the max dye-equivalent concentration entry is “inactive”.

Take `COc1ccc(S(=O)(=O)N2CCCCC2)cc1Br`: the max dye-equivalent concentration entry is “inactive”. Consider `Clc1ccc(C=Nc2ccc3c(c2)Cc2ccccc2-3)c(Cl)c1`, for which the max dye-equivalent concentration entry was “inactive”. For the molecule `O=C(Nc1cc(N2CCOCC2)ncn1)NC1(C(F)(F)F)Oc2ccc(Cl)cc2O1` (stereo not given), the max dye-equivalent concentration result was “inactive”. In the case of `O=P(O)(CP(=O)(c1ccccc1)c1ccccc1)c1ccccc1`, the max dye-equivalent concentration result is “inactive”.

Take `O=C(Nc1ccc(Cl)cn1)Nc1cccs1`: the max dye-equivalent concentration result is “inactive”. The same measure for `COCCn1c(=O)c(-c2cccs2)nc2cncnc21`: 89 nM (active); for `COc1ccc(OC)c(S(=O)(=O)N(C)CC(=O)N2CCN(c3ccccc3)CC2)c1`: “inactive”; for `Cc1ccc2cccc(O)c2[n+]1[O-]`: 16 nM (active). Consider `COCCn1c(=O)c(-c2cccs2)nc2cnc(N3CCN(C)CC3)nc21`, for which the max dye-equivalent concentration is 17 nM (active).

For `CC(=O)Nc1ccc(NC(=O)CN2CCCC(C)C2)c(Cl)c1` (stereo not given), the max dye-equivalent concentration entry is “inactive”. The same measure for `COC(=O)c1ccc(C2NC(=O)NC(C)=C2C(=O)N(C)C)cc1` (stereo not given): “inactive”. The value for `Cc1onc(-c2ccccc2Cl)c1C(=O)NCCn1ccc2ccccc21` was “inactive”; that for `CC(C)CCNC(=O)C1CCCN(S(=O)(=O)c2ccc(F)cc2)C1` (stereo not given) was “inactive”; that for `CC(=O)N1CCC2(CCCN(c3ncccn3)C2)CC1` was “inactive”. For the molecule `Cc1cc2c(cc1C)NC(c1ccccn1)C1=C(CC(C)(C)CC1=O)N2` (stereo not given), the max dye-equivalent concentration result is “inactive”. With `CC1CCc2sc3nc(N4CCN(CCO)CC4)n4ncnc4c3c2C1` (stereo not given), the max dye-equivalent concentration result was “inactive”. For `CC(=O)OCc1cc(=O)n(C)c(=O)n1C`, the max dye-equivalent concentration result is “inactive”. Consider `COc1ccc(NS(=O)(=O)c2ccc(NC(=O)C(C)(C(F)(F)F)C(F)(F)F)cc2)nn1`, for which the max dye-equivalent concentration is 23 nM (active).

For `COCCn1nnnc1C(c1ccccc1Cl)N1CCN(c2ccccc2OC)CC1` (stereo not given), the max dye-equivalent concentration result was “inactive”. The value for `CS(=O)(=O)N(CC(=O)NCc1ccco1)c1ccc2c(c1)OCO2` was 29 nM (active); that for `COc1ccc2c(c1OC)C(=O)N(c1ncn[nH]1)C2` was “inactive”; that for `CCOc1c(N2CCCCC2)c(=O)c1=O` was “inactive”. The same measure for `C=CCn1c(COc2ccccc2F)nnc1SCC(=O)N1CC(=O)Nc2ccccc21`: “inactive”; for `COC(=O)c1[nH]c2ccccc2c1NS(=O)(=O)c1ccc(OC)cc1OC`: “inactive”; for `O=C(NCCSc1ccccc1)c1ccco1`: “inactive”. In the case of `COC(=O)c1ccccc1NC(=O)Cn1nc(C(F)(F)F)c2c1CCC2`, the max dye-equivalent concentration entry is “inactive”. Turning to `C=CCN(c1ccc(C(N)=O)cc1)S(C)(=O)=O`, the max dye-equivalent concentration entry was “inactive”. Consider `CC(=O)OC(C)C[N+](C)(C)C` (stereo not given), for which the max dye-equivalent concentration is 570 nM (active). Turning to `COc1ccc(CSc2nc(N3CCOCC3)c3c(c2C#N)CC(C)(C)OC3)cc1`, the max dye-equivalent concentration was 34 nM (active). The value for `CN(C)C(=O)c1ccc(-c2cncnc2Nc2ccccc2)cc1` was “inactive”; that for `Cc1ccc(C(=O)NCC(=O)O)cc1S(=O)(=O)N1CCCCC1` was “inactive”; that for `CC(C)NS(=O)(=O)c1ccc(CCC(=O)N2CCOCC2)cc1` was “inactive”. With `COc1ccc(Oc2ncc3nc(-c4ccc(F)cc4)c(=O)n(C)c3n2)cc1`, the max dye-equivalent concentration result is “inactive”. With `N=C(CC(=O)Nc1ccccn1)c1ccccc1`, the max dye-equivalent concentration result was “inactive”. Take `Cc1ccc(S(=O)(=O)N2CCC(N3CCCCCC3)CC2)cc1`: the max dye-equivalent concentration result was “inactive”. The same measure for `O=C(NCc1cn2ccsc2n1)Nc1cccc(Cl)c1`: “inactive”. The value for `O=C(Nc1ccc(Oc2ccccc2)cc1)c1ccco1` was “inactive”; that for `COC(=O)c1sc(=S)n(-c2ccccc2)c1N` was “inactive”. Take `CCOC(=O)N1CCC(NC(=O)Cc2cn(C)c3ccccc23)CC1`: the max dye-equivalent concentration result is “inactive”. For `Cc1cc(C(=O)Nc2c(C)n(C)n(-c3ccccc3)c2=O)cs1`, the max dye-equivalent concentration entry was “inactive”.

Take `COc1ccccc1C(=O)NCCn1cc(SCC(=O)NCc2ccco2)c2ccccc21`: the max dye-equivalent concentration entry was “inactive”. The value for `O=C(CSc1nnc(-c2ccco2)n1CC1CCCO1)c1ccccc1` (stereo not given) was “inactive”; that for `CC(=O)N(CN1C(=O)C2CC=CCC2C1=O)c1cccc(Cl)c1` (stereo not given) was “inactive”. Consider `Cc1nc2cnc(Oc3cccc(Cl)c3)nc2n(C2CC2)c1=O`, for which the max dye-equivalent concentration result was “inactive”. Regarding `Cc1ccc(C)c(NS(=O)(=O)c2cc(Br)cnc2N)c1`, the max dye-equivalent concentration entry is “inactive”. As for `CN1CCN(c2ncc3nc(-c4ccc(Cl)cc4)c(=O)n(-c4ccccc4)c3n2)CC1`, the max dye-equivalent concentration is 53 nM (active). `CSCCC(Nc1nc2ccccc2s1)C(=O)O` (stereo not given): the max dye-equivalent concentration entry was “inactive”.

For the molecule `N#Cc1cccc(-c2nc3cnc(N4CCNCC4)nc3n(C3CC3)c2=O)c1`, the max dye-equivalent concentration is 350 nM (active).

Take `O=C(c1ccc2c(c1)OCCO2)C1CCN(S(=O)(=O)c2cccc(F)c2)CC1`: the max dye-equivalent concentration was 12 nM (active). For the molecule `COc1cccc(C2/C(=C(/O)c3ccncc3)C(=O)C(=O)N2CCCN(C)C)c1` (stereo not given), the max dye-equivalent concentration result was “inactive”. Regarding `Cc1cc(=O)n2c3c(cccc13)CCC2`, the max dye-equivalent concentration entry was “inactive”.

Turning to `CC1CN(C(=O)CN2C(=O)NC(C)(c3ccccc3)C2=O)CC(C)O1` (stereo not given), the max dye-equivalent concentration entry is “inactive”. Regarding `CC1(C)CC(=O)c2sc(N)nc2C1`, the max dye-equivalent concentration entry is “inactive”. The same measure for `CCCCN(CCCC)C(=O)CCS(=O)(=O)c1ccc2c(c1)n(C)c(=O)c(=O)n2C`: “inactive”; for `COc1ccc(-c2csc(N3CCN(Cc4ccc5c(c4)OCO5)CC3)n2)cc1`: “inactive”. The same measure for `CCOC(=O)C1C(=O)NC(N2CCN(c3ccccc3)CC2)=NC1c1ccco1` (stereo not given): “inactive”; for `Cc1ccc(OCC(=O)Nc2ccc(-c3nnc(-c4ccco4)o3)cc2)cc1`: “inactive”. The value for `CCn1c2c(c3ccc(OC)cc31)CCCC2=O` was 11 nM (active); that for `CS(=O)(=O)N(C(=O)NC(=O)NC1CCS(=O)(=O)C1)C1CCCCC1` (stereo not given) was “inactive”.

Values taken from PubChem BioAssay AID590 (National Center for Advancing Translational Sciences (NCATS), 2007).
